The nature of the test: activators of LNCaP cell differentiation, retest, confirmation, side scatter shift, flow cytometry (AID 1069).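 Also: LNCaP human prostate cancer cells in low-serum medium with charcoal-stripped FBS; percent of cells with raised granularity gated so DMSO controls show 10%.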 The conditions noted are these: 4 d, stronger effect = higher value.

Activity calls are given as the source filed them.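 The calls were made as follows: active = high combined rank on largest and smallest cell-count-weighted shift across three tests, rank score above 45, floors 50 and 25 (some results past the limit were not filed as active); inactive = the rest.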

For the molecule `CCc1cc(C)cc(OCCNC(=O)c2ncn[nH]2)c1`, the side scatter shift (at 100 µM) is 3.5% (inactive) and the side scatter shift (side scatter shift, at 10 µM) came to 0%.
Take `Cn1c(=O)[nH]c(=O)c2c1nc(Br)n2CCCSc1nc2ccccc2o1`: the side scatter shift (at 100 µM) is 0% (inactive) and the side scatter shift (side scatter shift, at 10 µM) came out at 8%.
Turning to `CCOC(=O)C1=C(O)CCn2c1nc1ccccc12`, the side scatter shift (at 100 µM) is 18% (inactive) and the side scatter shift (side scatter shift, at 10 µM) amounted to 3.3%.
In the case of `Cc1ccccc1-c1nc(CN2CCC(C(=O)NCCCN3CCOCC3)CC2)c(C)o1`, the side scatter shift is 78.9% (active) (at 100 µM) and 13.4% (side scatter shift, at 10 µM).
Take `O=C(Nc1nc(-c2ccccc2)cs1)C1CCCCN1S(=O)(=O)c1ccccc1` (centres undefined): the side scatter shift runs as follows: (at 100 µM) 0.4% (inactive); (side scatter shift, at 10 µM) 4.75%.
Regarding `O=C(CSc1c[nH]c2ccccc12)N1CCOCC1`, the side scatter shift by setting is: (at 100 µM) 11.4% (inactive); (side scatter shift, at 10 µM) 4.25%.
On to `Cc1oc(-c2ccccc2F)nc1CN1CCC(C(=O)NC2CC2)CC1`, for which the side scatter shift is 13.5% (inactive) (at 100 µM) and 2.4% (side scatter shift, at 10 µM).
On the same counts, the results for `Cc1ccc(-c2noc(CCC(=O)NCCCN3CCN(c4cccc(Cl)c4)CC3)n2)cc1` are 31.8% (inactive) and 11.5%.
On the same counts, the results for `COc1ccccc1N1CCN(c2nc3ccccc3nc2C(C#N)C(=O)OC(C)C)CC1` (centres undefined) are 78.2% (active) and 21.1%.
Take `O=C(NCCCN1CCN(c2ccccc2F)CC1)C1CCN(S(=O)(=O)N2CCOCC2)CC1`: the side scatter shift by setting is: (at 100 µM) 19.9% (inactive); (side scatter shift, at 10 µM) 7.2%.
On to `O=C(CCN1C(=O)COc2ccccc21)NCCCN1CCN(c2ccccc2F)CC1`, for which the side scatter shift was 21% (inactive) (at 100 µM) and 4.4% (side scatter shift, at 10 µM).
Turning to `CC(C)n1c(=S)[nH]c2c1c(=O)[nH]c(=O)n2C`, the side scatter shift runs as follows: (at 100 µM) 8.1% (inactive); (side scatter shift, at 10 µM) 2.4%.
On the same counts, the results for `CCCCOC(=O)Nc1cc(C(=O)OC)ccc1C(=O)OC` are 21% (inactive) and 1.25%.
On the same counts, the results for `COc1ccc(-c2coc3c(CN4CCCCC4)c(O)c(CN4CCCCC4)c(O)c3c2=O)cc1` are 28.6% (inactive) and 3.3%.
On the same counts, the results for `Cc1oc(-c2ccc(Cl)cc2)nc1CN1CCCC(C(=O)NCc2ccco2)C1` (centres undefined) are 22.2% (inactive) and 12.7%.
Regarding `COc1ccc(-c2cc(C(=O)NCc3ccc(Cl)cc3)no2)cc1OC`, the side scatter shift reads like this: (at 100 µM) 28.5% (inactive); (side scatter shift, at 10 µM) 7.15%.
On to `CC(C)(C)C1CCc2onc(C(=O)Nc3cnn(Cc4ccc(F)cc4)c3)c2C1` (centres undefined), for which the side scatter shift is, setting by setting: (at 100 µM) 25.8% (inactive); (side scatter shift, at 10 µM) 3.7%.
As for `CCOC(=O)c1[nH]c(C)c(C(=O)N2CCc3ccccc32)c1C`, the side scatter shift is 7.7% (inactive) (at 100 µM) and 15.4% (side scatter shift, at 10 µM).
For the molecule `Cn1cc(CNC(=O)C2c3ccccc3Oc3ccccc32)cn1`, the side scatter shift (at 100 µM) was 7.3% (inactive) and the side scatter shift (side scatter shift, at 10 µM) was determined as 3%.
As for `CCc1nnc(NC(=O)CSc2nc3ccccc3s2)s1`, the side scatter shift is 5.7% (inactive) (at 100 µM) and 5% (side scatter shift, at 10 µM).
On to `CCOC(=O)C1CCCN(C(=O)Cn2cccc2C(=O)c2ccccc2)C1` (centres undefined), for which the side scatter shift reads like this: (at 100 µM) 6% (inactive); (side scatter shift, at 10 µM) 2.5%.
Regarding `Cn1c(=O)cc(SCC(=O)NCCCN2CCN(c3ccccc3F)CC2)c2ccccc21`, the side scatter shift was 70.5% (active) (at 100 µM) and 12.8% (side scatter shift, at 10 µM).
Take `CCCCOc1ccccc1NC(=O)Cn1c(-c2nonc2N)nc2ccccc21`: the side scatter shift was 19.2% (inactive) (at 100 µM) and 17.4% (side scatter shift, at 10 µM).
On to `Cc1cccc(OCCn2c(=O)n(C)c3ccccc32)c1`, for which the side scatter shift (at 100 µM) was 26.7% (inactive) and the side scatter shift (side scatter shift, at 10 µM) is 4.5%.
Regarding `Cc1cccc(-c2nc(CN3CCCC(C(=O)NC4CCCCC4)C3)c(C)o2)c1` (centres undefined), the side scatter shift runs as follows: (at 100 µM) 21.4% (inactive); (side scatter shift, at 10 µM) 7.35%.
On the same counts, the results for `CCOC(=O)N1CCC(NC(=O)c2cc3c(-c4ccccc4F)nn(C)c3s2)CC1` are 3.3% (inactive) and 3.9%.
Take `CCOc1ccc(OCC)c(NC(=O)C2CCCN(S(=O)(=O)c3c(C)noc3C)C2)c1` (centres undefined): the side scatter shift was 19.8% (inactive) (at 100 µM) and 2.05% (side scatter shift, at 10 µM).

The values above are taken from PubChem BioAssay AID1069 (NMMLSC, 2008).
